What is called inhibition is the change of the read-out against control, counted positive when it falls.

Hit rate of the full screen: of about 300,000 compounds, about 2,700 (0.9%) were called active.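 How the source made its calls: active means mean inhibition of at least 30% with at least half of replicates also reaching 30%; inconclusive means no clear call, values can overlap the other calls; inactive means the rest.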 This excerpt belongs to a sample that is enriched for actives.

The record followed here is PubChem BioAssay AID602252 (Broad Institute, 2012).

In the assay the target is Golgi-associated PDZ and coiled-coil motif-containing protein (Homo sapiens) (UniProt Q9HD26). Nature of the assay: untagged CAL PDZ binding inhibitors, primary screen, biochemical, fluorescence polarization, HTS (AID 602252).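 Further: 0% = DMSO neutral control and 100% = excess unlabeled competitor peptide PRC23.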 To be noted: purified CAL PDZ, TMR-peptide fluorescence polarization, 1 h; at 24.9 µM; stronger effect = higher value.
Consider `C[C@H](O)[C@@H]1C(=O)N2CCc3ccc(N4CCOCC4)cc3[C@@H]2C[C@@H]1N(C)C(=O)C(C)(C)C`, for which the inhibition is -2.27% (inactive).

Take `O=C1C(Cl)=C(Oc2ccccc2)C(=O)c2ccccc21`: the inhibition is 6.75% (inactive).

As to `CN(C(=O)c1cccc(NC(=O)Cc2ccc(NC(=O)C3CCCN(C(=O)C4CCCC4)C3)cc2)c1)C1CCC1` (stereo not drawn), the inhibition was 4.34% (inactive).

Take `C=CCSc1nc2c(c(=O)[nH]c(=O)n2C)n1Cc1ccccc1`: the inhibition was 59.3% (active).

Regarding `O=C(c1ccc2c(c1)C(=O)N(Cc1ccncc1)C2=O)N1CCN(S(=O)(=O)c2ccc(OC(F)(F)F)cc2)CC1`, the inhibition was -4.84% (inactive).

For `C=CC[C@@H](Cc1ccc(F)cc1)C(=O)OC[C@H]1CCCN1C(=O)[C@H](CC=C)CC(=O)N(CCO)Cc1ccccc1`, the inhibition is -2.32% (inactive).

`Cn1cccc1/C=C1\SC(=S)N(NC(=O)c2ccc(Cl)cc2)C1=O`: the inhibition was 64.1% (active).

For `COC(=O)[C@]1(Cc2ccccc2)N[C@H](CN(C)S(=O)(=O)c2ccc(F)cc2)[C@@H]2C(=O)N(Cc3ccccc3)C(=O)[C@@H]21`, the inhibition was -4.16% (inactive).

As to `N#CC1=C(N)Oc2cc(N)ccc2C1c1ccccc1` (stereo not drawn), the inhibition was 2.39% (inactive).

For `CC(NCCO)C(=O)C12CC3CC(CC(C3)C1)C2` (stereo not drawn), the inhibition was 4.83% (inactive).

`Cc1cc(C(=O)COc2ccc(Br)cc2F)c(C)n1C1CC1`: the inhibition was -6.1% (inactive).

For the compound `COC(=O)c1ccc(/C=C/c2c(-c3ccc(OC)cc3)sc3ccccc23)cc1`, the inhibition was 0.974% (inactive).

For `CCN(CC)S(=O)(=O)c1ccc(N2CCOCC2)c(NC(=O)C(C)Oc2ccc(F)cc2)c1` (stereo not drawn), the inhibition was -9.92% (inactive).

Turning to `COc1ccc(C(CNC(=O)c2cccc(S(=O)(=O)Nc3ccc(Br)cc3)c2)N(C)C)cc1` (stereo not drawn), the inhibition is -3.75% (inactive).

Consider `Nc1ncnc2c1ncn2[C@@H]1O[C@H](CNCc2cccn2-c2nccs2)[C@@H](O)[C@H]1O`, for which the inhibition was -2.1% (inactive).

With `Cc1cccc(OCC(=O)OCC(=O)Nc2ccc(Cl)cn2)c1`, the inhibition is 74.8% (active).

With `Cc1c(NC(=O)Nc2ccccc2)cccc1[N+](=O)[O-]`, the inhibition was -0.291% (inactive).

Take `CC(C)(C)Nc1c(N)c(=O)oc2ccccc12`: the inhibition was 3.5% (inactive).

With `CCN(CC(=O)Nc1cc(Cl)ccc1C)C(=O)CSCc1ccccc1`, the inhibition is -0.344% (inactive).

For the compound `Cc1c([N+](=O)[O-])c(N)nn1C`, the inhibition was 46.7% (active).

In the case of `CCc1cccc(C)c1NC(=O)COC(=O)CC1CCCC1`, the inhibition is 31.1% (active).

For `CCOC(=O)Cc1csc(NC(=O)COc2ccc3c(C)cc(=O)oc3c2)n1`, the inhibition is -3.4% (inactive).

Consider `O=C(Nc1ccccc1)Oc1cccc2cccnc12`, for which the inhibition is -4.21% (inactive).
